# Experimental data taken from PubChem BioAssay (NCI).
# About 83,000 compounds went through this panel and 20% of them were active in at least one assay; those are over-represented in the sample as a whole.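 The test compound was applied at a single concentration to cells in 96-well plates for 48 hours, and percent growth was recorded.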 The source made the active and inactive calls. The calls were made as follows: active = growth percent below 10; inactive = the rest.
# Tested on: LOX IMVI melanoma
# Experiment: NCI-60 one-dose screen, 48 h (100 = growth as untreated, 0 = no growth, -100 = all killed)
# Conditions: 10 µM unless noted
row,Structure (SMILES),growth
1,CCCc1cc2cc(-n3nc(C)c4c3CC(C)(C)CC4=O)cc(NC3CCSCC3)c2c(=O)[nH]1,54.8% (inactive)
2,COc1ccc(-c2cc(-c3ccc(OC)c(OC)c3)nc(SCCCCCC(=O)NO)n2)cc1,56.9% (inactive)
3,CCC(C)[C@H](NC(=O)NC(=O)NC(=O)CI)C(=O)OC (some centres undefined),-79.2% (active)
4,CCN(CC)c1ccc(/C=C/c2ccc3cc(C)ccc3[n+]2CC)cc1,-8.32% (active)
5,N/C(=N\c1nc2ccccc2[nH]1)NC(=O)Cc1cccc2ccccc12,81.4% (inactive)
6,CC1(C)CC[C@]2(C(N)=O)CC[C@]3(C)C(=CC[C@@H]4[C@@]5(C)C/C(=C/c6ccncc6)C(=O)C(C)(C)[C@@H]5CC[C@]43C)[C@@H]2C1,-51.4% [100 µM] (active)
7,Cc1ccc(C2=C/C(=C/c3ccc(Br)cc3)C(=O)N2CCc2ccc(S(N)(=O)=O)cc2)cc1,99.6% (inactive)
8,Cc1ccc(NCCN2CCCCC2)c2c(=O)c3ccccc3sc12,-50.1% (active)
9,CC1(C)CC(=O)c2c(ccc(C(=O)C[C@@H](N)CO)c2N)O1,-59% (active)
10,CCCCC1COc2cccc3c2N1C=C/C3=C\C(=O)n1ccc2ccccc21 (centres undefined),76% (inactive)
11,CC(C)CSc1ncnc2nc[nH]c12,98% (inactive)
12,CC1(C)CC[C@]2(C(=O)O)CC[C@]3(C)C(=CC[C@@H]4[C@@]5(C)C/C(=C/c6cccnc6)[C@H](O)C(C)(C)[C@@H]5CC[C@]43C)[C@@H]2C1,-87.1% [100 µM] (active)
13,COc1ccc(C=C2c3ccccc3-c3ccccc32)cc1,41.3% (inactive)
14,C#C[C@]1(O)CC[C@H]2[C@@H]3CC=C4c5nc(Nc6ccc(OC)cc6OC)sc5CC[C@]4(C)[C@H]3CC[C@@]21C,-78.3% (active)
15,CCOC(=O)c1nn(C2CCCCO2)c2ccc(NC(=O)CSc3nc4ccccc4c(=O)[nH]3)cc12 (centres undefined),96.2% (inactive)
16,O=c1[nH]cnc2c1ccn2C1OC(CO)C(O)C1O (centres undefined),27.8% (inactive)
17,CCOC(=O)C(=Cc1ccccc1[N+](=O)[O-])C(=O)OCC,-18.5% (active)
18,Cc1cc(C)c(S(=O)(=O)/N=c2/n(-c3ccccc3)nc3n2CCN3C2=NCCN2)c(C)c1,73.3% (inactive)
19,COC(=O)c1cc2c(=O)[nH]cc3c2c(n1)CCC3,104% (inactive)
20,Cn1cc(-c2noc(C(=O)c3cn(C)c4ncccc34)n2)c2ccccc21,94.8% (inactive)
21,O=c1cc(-c2ccccc2)oc2cc(OCc3cn(Cc4ccc(F)cc4)nn3)cc(O)c12,78.5% [100 µM] (inactive)
22,Cc1ccc(Cn2c(O)c(N=NC(=O)c3ccc(S(N)(=O)=O)cc3)c3ccccc32)cc1,103% (inactive)
23,CC[C@]12C=CCN3CC[C@@]4(c5ccc(OC)cc5N(C)[C@H]4[C@@](O)(C(=O)OC)[C@@H]1OC(=O)CCC(=O)O[C@H]1CC[C@H]4[C@@H]5CCC6=CC(=O)CC[C@@H]6[C@H]5CC[C@]14C)[C@@H]32,-29.5% [100 µM] (active)
24,CCC(Br)(CC)C(=O)c1ccc(OCC(=O)O)c(Cl)c1Cl,96.9% (inactive)
25,Oc1c(CNCCNCc2cc(Cl)cc(Cc3ccccc3)c2O)cc(Cl)cc1Cc1ccccc1,4.57% (active)
26,CCc1ccc(-c2ccc(COc3ccc(CC4SC(=O)NC4=O)cc3)cc2)cc1 (centres undefined),63.3% (inactive)
27,Cn1cc(-c2noc(-c3cn(C)c4ncc(F)cc34)n2)c2ccccc21,52.3% (inactive)
28,Clc1ccc2nc(-c3ccc(-c4ccc(/C=N/NC5=NCCN5)cc4)s3)cn2c1,97.9% (inactive)
29,CC(C)CCSc1nc(N)nc2nc[nH]c12,86.8% (inactive)
